High-throughput results deposited in PubChem BioAssay by National Center for Advancing Translational Sciences (NCATS).
This is a sample that favours compounds with a hit; in the whole collection about 7.2% have one here.
LASV entry inh – inhibitors of Lassa virus binding or cell entry. Lassa virus pseudotype entry inhibition, cell reporter. Potency, µM (series often up to 37.9 µM), usual class: inhibitors. actives 1.2% (n = 300,000); calls by dose curve; tested in HEK293 cells; further: nearly all actives have a fitted effect of over 50% in size
RE007 growth inh – less growth of the S. pombe RE007 Vpr strain | AID 651644 | S. pombe RE007 Vpr strain, BacTiter-Glo ATP luminescence, 24 h | actives 0.21% (n = 360,000) | Potency, µM (doses to about 92.2 µM), hits mostly inhibitors; active means well fitted falling curve with a large enough effect; inconclusive means small, poorly fitted or top-dose-only effect; inactive means no such curve, though single readings can be large or run the other way; further: nearly all actives have a fitted effect of over 50% in size
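Fission yeast strain RE007, carrying one chromosomally integrated HIV-1 vpr copy, was seeded at OD 0.01 in PMG+AL medium with 23 nL pinned compound. After 24 h at 30 °C and 99% humidity, viability was read by BacTiter-Glo luminescence.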
FMDV inh – antivirals against foot and mouth disease virus; AID 1159524; actives 1.2% (n = 410,000); FMDV antiviral cell-based qHTS; Potency, µM (highest dose often 57.9 µM), actives largely listed as inhibitors; calls by dose curve; tested in HEK293T cells; further: read-out not given here; nearly all actives have a fitted effect of over 45% in size
MARV entry inh – blocks Marburg virus binding to or entry into cells; Marburg virus pseudotyped entry inhibition, cell reporter; Potency, µM (doses to about 37.8 µM), usual class: inhibitors; AID 540276; actives 1.8% (n = 300,000); calls by dose curve; tested in HEK293 cells
Sm TGR inh – blocks Schistosoma mansoni thioredoxin glutathione reductase | purified TGR, DTNB reduction, TNB absorbance 405 nm | Potency, µM (highest dose often 114 µM), hits mostly inhibitors | actives 3% (n = 360,000); further: nearly all actives have a fitted effect of over 60% in size
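Kinetic colorimetric format: TGR-catalysed, NADPH-driven DTNB reduction monitored via TNB absorbance. Enzyme dispensed at 20 nM; compound exposure 15 min at room temperature before reaction start.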
HCV inhibitor – inhibitors of hepatitis C virus infection. Huh7.5.1 HCVcc-Cre infection, luciferase reporter, 44 h. Potency, µM (series often up to 41.8 µM), actives largely listed as inhibitors. actives 3.4% (n = 340,000). AID 651820
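Whole-lifecycle infectious HCVcc-Cre system; cells 1,000/well, compound then virus (~0.5 moi) added 4 h after plating, 44 h culture. Luciferase read 15 sec following 15 min substrate incubation, room temp.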
Of the large screens only hits and unclear results are named; the others gave an inactive call; ! = repeats disagree. Unless noted, the call rests on the fitted dose curve; in most records, active means well fitted curve in the direction sought with a large enough effect; inconclusive means small, poorly fitted or top-dose-only effect, or another doubt; inactive means no such curve, though single readings can be large; an effect the other way counts as inactive or inconclusive.

CCc1nnc(NC(=O)CSc2nc(C)cc(C)c2C#N)s1	LASV entry inh inconclusive, MARV entry inh 7.9µM
COc1cccc(-n2c(=O)c3c4c(sc3n(Cc3ccc(F)cc3Cl)c2=O)CCCC4)c1	none (no result: RE007 growth inh, HCV inhibitor)
O=[N+]([O-])c1ccccc1CN1CCN(S(=O)(=O)c2ccccc2)CC1	none (no result: Sm TGR inh)
COc1ccc(CN2Cc3cnnn3-c3ccccc3C2C#N)cc1 (configuration not stated)	FMDV inh 25µM, HCV inhibitor 4µM (no result: LASV entry inh, MARV entry inh, Sm TGR inh)
CC(=O)NC(NC(=S)Nc1ccc(N=Nc2ccccc2)cc1)C(Cl)(Cl)Cl (configuration not stated)	LASV entry inh inconclusive, FMDV inh inconclusive, MARV entry inh inconclusive, HCV inhibitor 7.1µM
Cc1ccc(S(=O)(=O)N(CCc2ccccc2)CC(=O)Nc2ccc(Br)cc2)cc1	none (no result: RE007 growth inh, MARV entry inh, HCV inhibitor)
O=C(NCC(=O)N1CCN(S(=O)(=O)c2ccccc2F)CC1)c1ccc2c(c1)OCO2	none
CCOC(=O)c1ccc(S(=O)(=O)N2CCN(C3CCCC3)CC2)cc1	Sm TGR inh 13µM, HCV inhibitor inconclusive
O=C1CCCN1CCC1CCN(C2CC(=O)N(c3ccc(F)cc3)C2=O)CC1 (configuration not stated)	RE007 growth inh 32µM, Sm TGR inh inconclusive
CCN(CCCNC(=O)c1cc2c(Cl)nc3ccccc3c2s1)Cc1ccccc1	FMDV inh inconclusive, MARV entry inh inconclusive, Sm TGR inh 89µM (no result: RE007 growth inh, HCV inhibitor)
Cc1ccc(C)c(-n2c(CCC(=O)O)ccc2-c2ccc(Cl)cc2)c1	Sm TGR inh inconclusive (no result: RE007 growth inh, HCV inhibitor)
COc1cccc(CNc2cc(C)ccn2)c1O	Sm TGR inh 22µM
Clc1ccc2c(c1)nc1n2CCCC1	HCV inhibitor 25µM (no result: LASV entry inh, RE007 growth inh, MARV entry inh)
COc1cccc(CNC(=O)c2c(OC)cc(=O)n3c2CCN(C(=O)c2ccoc2C)CC3)c1	none (no result: LASV entry inh, RE007 growth inh, MARV entry inh, Sm TGR inh, HCV inhibitor)
CCN(Cc1ccccc1)C(=O)CSc1nc(C)cc(C)c1C#N	HCV inhibitor 10µM
Cc1cccc(CNC(=O)Cc2csc3ccccc23)c1	MARV entry inh inconclusive (no result: RE007 growth inh, HCV inhibitor)
COC(=O)CC1[C@@]2(C)C[C@]34OC5(C)OC6(C7CC(=O)OC(c8ccoc8)[C@]7(C)CCC6(O5)[C@]13C)C(OC(C)=O)[C@]4(OC(C)=O)C2OC(C)=O (some centres not stated)	none (no result: LASV entry inh, RE007 growth inh, MARV entry inh, Sm TGR inh, HCV inhibitor)
CN(C)S(=O)(=O)c1ccc(C(=O)OCC(=O)NCc2ccco2)cc1	Sm TGR inh 35µM
Cc1nn(-c2ccc(N3CCOCC3)nn2)c(C)c1CCC(=O)NCc1ccc(OC(C)C)cc1	none (no result: RE007 growth inh, MARV entry inh, HCV inhibitor)
CCOc1cc(N2CCOCC2)c(OCC)cc1NC(=O)c1cc(C)cc(C)c1	LASV entry inh inconclusive, FMDV inh inconclusive, HCV inhibitor 3.5µM
Cc1ccc(C)c(S(=O)(=O)N2CCN(Cc3cc4c(cc3O)OCO4)CC2)c1	MARV entry inh inconclusive, Sm TGR inh 0.63µM
Cc1ccnc(NCc2cccc3ccccc23)c1	HCV inhibitor inconclusive (no result: LASV entry inh, MARV entry inh)
CCOC(=O)NC(=O)CSc1nc(C)cc(C)c1C#N	Sm TGR inh inconclusive
Cc1cc(-c2ccnc(-n3ncc(C(=O)N(C)CC(O)c4ccccc4)c3C)n2)c(C)s1 (configuration not stated)	none (no result: LASV entry inh, RE007 growth inh, MARV entry inh, Sm TGR inh, HCV inhibitor)
CC(C)/C=C(/C(=O)c1ccc(Cl)cc1Cl)n1cncn1	FMDV inh 35µM, Sm TGR inh 35µM (no result: LASV entry inh, RE007 growth inh, MARV entry inh)
CN1CCCN(C(=O)[C@@H]2C[C@@H](Sc3nc4ccccc4[nH]3)CN2Cc2ccc(-c3ccccc3)cc2)CC1	none (no result: LASV entry inh, RE007 growth inh, MARV entry inh, Sm TGR inh, HCV inhibitor)
Cc1ccc2oc(=O)c3cc(C(=O)NCCCN4CCN(C)CC4)sc3c2c1	HCV inhibitor inconclusive (no result: LASV entry inh, MARV entry inh)
COc1cccc(CNc2ccccn2)c1O	MARV entry inh inconclusive, Sm TGR inh 28µM
CC(C)(C)C(=O)Nc1ccc(N=Nc2ccccc2)cc1	LASV entry inh inconclusive, FMDV inh 18µM, MARV entry inh inconclusive, HCV inhibitor inconclusive
CN(CCCNC(=O)c1cc2c(Cl)nc3ccccc3c2s1)Cc1ccccc1	LASV entry inh inconclusive, MARV entry inh 10µM, Sm TGR inh 20µM!, HCV inhibitor 13µM
CC1CCN(CCCNC(=O)c2cc3c(s2)-c2ccccc2OC3)CC1	HCV inhibitor inconclusive (no result: LASV entry inh, MARV entry inh)
O=C(/C=C/c1ccco1)NCCc1ccccc1	Sm TGR inh 7.9µM
CC(=O)c1cccc(NS(=O)(=O)c2ccc(NC(=O)N3CCCCC3)cc2)c1	LASV entry inh inconclusive, FMDV inh inconclusive, MARV entry inh 2.2µM, HCV inhibitor inconclusive
CC(=O)c1cccc(NS(=O)(=O)c2ccc(N/C=C\C(=O)c3ccc(F)cc3)cc2)c1	LASV entry inh inconclusive, FMDV inh inconclusive, MARV entry inh inconclusive, HCV inhibitor 11µM
O=C(NCCc1ccccc1Cl)c1ccc2c(c1)nc1n2CCCCC1	LASV entry inh inconclusive, FMDV inh 25µM (no result: RE007 growth inh, MARV entry inh, HCV inhibitor)
CCN(CC)CCCNC(=O)c1cc2c(Cl)nc3ccccc3c2s1	HCV inhibitor inconclusive (no result: LASV entry inh, MARV entry inh)
CCN(CCCNC(=O)c1cc2c(=O)[nH]c3ccc(C)cc3c2s1)Cc1ccccc1	LASV entry inh inconclusive, FMDV inh inconclusive, MARV entry inh 11µM, Sm TGR inh inconclusive (no result: RE007 growth inh, HCV inhibitor)
N#CC1c2ccccc2-n2nncc2CN1Cc1cc(Cl)cc(Cl)c1 (configuration not stated)	FMDV inh 8.9µM, HCV inhibitor 5.6µM (no result: LASV entry inh, MARV entry inh, Sm TGR inh)
Cc1cc(C(=O)OCC(=O)NC(C)c2ccccc2)c(C)o1 (configuration not stated)	LASV entry inh inconclusive
O=C(NCCCN1CCCCCC1)c1cc2c(=O)oc3ccccc3c2s1	Sm TGR inh 50µM, HCV inhibitor inconclusive
CCc1ccc(NC(=O)CCc2nnc3n(C)c(=O)c4sccc4n23)cc1	MARV entry inh inconclusive (no result: RE007 growth inh, HCV inhibitor)
Clc1ccc(C(Cl)(Cl)Cl)c(Cl)c1	Sm TGR inh 2.8µM, HCV inhibitor inconclusive (no result: LASV entry inh, MARV entry inh)
COc1ccc(-c2noc(CNS(=O)(=O)c3ccc(Br)cc3)n2)cc1OC	none (no result: RE007 growth inh, HCV inhibitor)
CCOc1cccc(CNc2ccc(O)cc2)c1OCc1ccccc1Cl	LASV entry inh inconclusive, RE007 growth inh inconclusive, FMDV inh inconclusive, Sm TGR inh 45µM!, HCV inhibitor inconclusive
CC1CCCN(CCCNC(=O)c2cc3c(s2)-c2ccccc2OC3)C1 (configuration not stated)	LASV entry inh inconclusive, MARV entry inh 3.2µM, HCV inhibitor 11µM
O=[N+]([O-])c1ccccc1S(=O)(=O)N1CCN(Cc2cc3c(cc2O)OCO3)CC1	Sm TGR inh 0.56µM
COc1ccc(NC(=S)NC(NC(=O)/C=C/c2ccccc2)C(Cl)(Cl)Cl)cc1 (configuration not stated)	FMDV inh inconclusive
O=S(=O)(c1ccccc1F)N1CCN(Cc2cc3c(cc2O)OCO3)CC1	Sm TGR inh 0.71µM (no result: LASV entry inh, MARV entry inh)
Oc1cc2c(cc1CN1CCN(c3ccc(F)cc3)CC1)OCO2	Sm TGR inh 2.5µM
CC1CCCN(CCCNC(=O)c2cc3c(Cl)nc4ccccc4c3s2)C1 (configuration not stated)	LASV entry inh inconclusive, MARV entry inh 2.8µM, HCV inhibitor 13µM
O=C(/C=C/c1ccccc1)NC(NC(=S)Nc1ccc(Cl)cc1)C(Cl)(Cl)Cl (configuration not stated)	LASV entry inh inconclusive, MARV entry inh 4.6µM, HCV inhibitor inconclusive
CC(=O)c1cccc(N/C=C\C(=O)c2ccc(C)cc2)c1	LASV entry inh 7.9µM, MARV entry inh inconclusive
CCc1cccc(NC(=O)C(Cc2ccccc2)n2cccc2)c1 (configuration not stated)	MARV entry inh inconclusive (no result: LASV entry inh, RE007 growth inh, HCV inhibitor)
